Among all 310,000 compounds or so, about 14,000 (4.5%) showed an effect of 50% or more. The effect is printed as a negative number. The entries come from a sample that favours strong results as a whole.
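Further: peak tail current of the secondary pulse compared with the same well before compound.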

Chain of human ether-à-go-go-related gene (hERG) potassium channel (Q12809 whole entry, looked up): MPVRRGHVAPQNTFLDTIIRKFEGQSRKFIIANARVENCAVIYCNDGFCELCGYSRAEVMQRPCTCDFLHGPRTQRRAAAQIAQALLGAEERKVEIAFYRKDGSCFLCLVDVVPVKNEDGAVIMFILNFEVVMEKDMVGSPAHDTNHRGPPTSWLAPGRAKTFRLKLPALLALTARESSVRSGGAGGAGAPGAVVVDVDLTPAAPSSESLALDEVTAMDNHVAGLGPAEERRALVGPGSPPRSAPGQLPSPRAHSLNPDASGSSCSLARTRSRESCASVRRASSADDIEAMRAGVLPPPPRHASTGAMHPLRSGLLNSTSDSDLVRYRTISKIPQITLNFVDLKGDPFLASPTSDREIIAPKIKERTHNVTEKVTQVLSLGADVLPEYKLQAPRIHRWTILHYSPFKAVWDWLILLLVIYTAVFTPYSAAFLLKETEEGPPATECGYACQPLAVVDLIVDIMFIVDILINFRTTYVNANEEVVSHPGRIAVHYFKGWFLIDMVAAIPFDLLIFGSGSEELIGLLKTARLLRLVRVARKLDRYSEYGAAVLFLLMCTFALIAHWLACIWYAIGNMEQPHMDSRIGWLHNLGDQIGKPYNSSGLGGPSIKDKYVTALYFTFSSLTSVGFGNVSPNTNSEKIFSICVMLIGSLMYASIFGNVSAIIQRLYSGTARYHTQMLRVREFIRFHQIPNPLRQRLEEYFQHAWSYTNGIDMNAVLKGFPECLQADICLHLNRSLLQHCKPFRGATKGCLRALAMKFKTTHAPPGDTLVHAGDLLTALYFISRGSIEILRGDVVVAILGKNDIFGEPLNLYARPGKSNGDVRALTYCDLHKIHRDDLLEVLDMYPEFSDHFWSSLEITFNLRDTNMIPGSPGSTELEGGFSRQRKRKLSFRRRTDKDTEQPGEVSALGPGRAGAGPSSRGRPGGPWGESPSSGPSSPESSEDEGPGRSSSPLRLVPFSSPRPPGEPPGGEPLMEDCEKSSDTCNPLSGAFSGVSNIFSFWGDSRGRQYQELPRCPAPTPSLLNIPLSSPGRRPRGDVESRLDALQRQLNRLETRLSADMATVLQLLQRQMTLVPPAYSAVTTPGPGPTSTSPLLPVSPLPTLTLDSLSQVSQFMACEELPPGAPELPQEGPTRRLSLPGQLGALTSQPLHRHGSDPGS

This experiment concerns the target human ether-à-go-go-related gene (hERG) potassium channel (human, UniProt Q12809). The experiment can be described thus: primary screen, population patch clamp on CHO cells stably expressing hERG; higher = less effect of the substance.
`CC(CN1CCN(c2ccccc2)CC1)c1ccccc1` (stereo not drawn): the “hERG current change (%, negative = inhibition) at 10uM” value amounted to -25.5%.
The figure for `CC(C)=CCc1c(O)ccc2c1OC(c1ccc(O)c(O)c1)CC2=O` (stereo not drawn) is 9.78%.
Consider `CNC(=S)N1CCN(CCN=Cc2c(O)n(-c3ccc(C)cc3)c(=S)[nH]c2=O)CC1`, for which the “hERG current change (%, negative = inhibition) at 10uM” value is 21.2%.
Then `O=C(O)CCCC(=O)NCc1ccccn1`, with 11.1%; and `CCN1CCN(C(=O)/C(=C/c2ccco2)NC(=O)c2ccccc2)CC1`, with -70.4%.
Consider `Cc1ccc2nc(-c3ccccc3)cc(C(=O)NCCCn3ccnc3)c2c1`, for which the “hERG current change (%, negative = inhibition) at 10uM” value is -40.7%.
`C#CC[N+](C)(C)CC#Cc1ccccc1.[Br-]`: the “hERG current change (%, negative = inhibition) at 10uM” value is 13.3%.
In the case of `CN1CC(=O)N(CC(=O)Nc2ccc(SC(F)F)cc2)C1=O`, the “hERG current change (%, negative = inhibition) at 10uM” value was -23.5%.
Then `COCc1cc(CN2CCCC(C(=O)Nc3cccc(-n4cnnn4)c3)C2)ccc1OC` (stereo not drawn), with -6.58%.
The figure for `COc1ccc(C(CNC(=O)c2cccc(NS(=O)(=O)c3ccc(C)c(F)c3)c2)N2CCCC2)cc1` (stereo not drawn) is -64%.
With `O=S(=O)(c1ccccc1)N1CCN(CCc2ccccc2)CC1`, the “hERG current change (%, negative = inhibition) at 10uM” value amounted to 14.2%.
Then `O=C(NCCN1CCN(C(=O)c2ccc([N+](=O)[O-])cc2)CC1)C(=O)Nc1ccc(F)cc1`, with -76.8%; and `Cc1cc(C(=O)NNc2c(Cl)cccc2Cl)no1`, with 3.46%; and `CN1CCN(c2nc(Nc3cccc(C(F)(F)F)c3)nc(N3CCOCC3)n2)CC1`, with -60%.
Then `Cn1nc(OCCOc2ccccc2)ccc1=O`, with -4.45%.
Then `CCCn1nc(C(=O)NCC2COc3ccccc3O2)c2ccccc2c1=O` (stereo not drawn), with -36.2%.
As to `CN(c1ccccc1)S(=O)(=O)c1ccc(Cl)c(C(=O)Nc2ccncc2)c1`, the “hERG current change (%, negative = inhibition) at 10uM” value came out at -5.35%.
Then `CC(C)c1ccc(S(=O)(=O)N2CCN(C(=O)n3ccnc3)CC2)cc1`, with -35.8%.
As to `N#C/C(=C\c1cc2c(cc1Br)OCO2)c1ccc(C(=O)O)cc1`, the “hERG current change (%, negative = inhibition) at 10uM” value is listed as 13.2%.
The figure for `CCn1c(SCC(=O)Nc2cccc(OC)c2)nc2ccccc2c1=O` is -47.1%; for `Cc1ccc([N+](=O)[O-])cc1N=C(c1cccc([N+](=O)[O-])c1)N1CCOCC1` it is -26%.
The figure for `O=C(CC1N=C2c3ccccc3N=C(SCc3ccc(Cl)cc3)N2C1=O)NCc1ccco1` (stereo not drawn) is -75.3%.
Consider `O=C(c1cc(-c2ccc(Br)cc2)nc2ccccc12)N1CCC1`, for which the “hERG current change (%, negative = inhibition) at 10uM” value is -44.4%.
As for `CCCCn1nc(C(=O)NCC2COc3ccccc3O2)c2ccccc2c1=O` (stereo not drawn), the “hERG current change (%, negative = inhibition) at 10uM” value came to -49.1%.
The figure for `CCOc1ccc2[nH]c(=O)c(CN(CCN3CCCC3)C(=S)Nc3ccccc3OCC)cc2c1` is -70.2%; for `COc1ccc(-n2cc(-c3ccc(OC)c(OC)c3)[nH]c2=S)cc1` it is 6.1%.
The figure for `Cc1cccc(-n2ncc3c(=O)[nH]c(SCC(=O)NCCC4=CCCCC4)nc32)c1` is 10.9%; for `COc1cccc(NC(=O)CCNS(=O)(=O)c2cccc3nsnc23)c1` it is 1.56%; for `CN(C)c1ccc(Sc2nnc(NC(=O)Nc3ccc(Cl)cc3Cl)s2)cc1` it is 12.2%.
Then `O=C1OC(/C=C/c2ccccc2)=NC/1=C\c1cccnc1`, with 19.4%.
For `Cc1c[n+]([O-])n(-c2ccc(C(=O)O)cc2)n1`, the “hERG current change (%, negative = inhibition) at 10uM” value is recorded as 0.473%.
Take `Cc1cc(C)cc(NC(=O)c2ccc(S(=O)(=O)C(F)F)cc2)c1`: the “hERG current change (%, negative = inhibition) at 10uM” value was -29.7%.
On to `CCN(c1cccc(C)c1)S(=O)(=O)c1ccc(-c2cc(C)no2)s1`, for which the “hERG current change (%, negative = inhibition) at 10uM” value came to 5.94%.
Consider `CCCOc1ccc(C(=O)CCC(=O)OCC(=O)Nc2ccc(Oc3ccccc3)cc2)cc1`, for which the “hERG current change (%, negative = inhibition) at 10uM” value is on record as -13.3%.
The figure for `Cc1ccc(S(=O)(=O)NCCC(=O)Nc2cc(F)ccc2C)cc1C` is 2.51%; for `CN(C)C(=S)SCC(=O)Nc1cccc(C(F)(F)F)c1` it is -54.6%; for `CC(=O)N1CCN(c2ccc([N+](=O)[O-])cc2)CC1` it is -55.9%.
Then `CN1CCN(c2oc(-c3ccccc3Cl)nc2S(=O)(=O)c2ccccc2)CC1`, with -47.9%.
The figure for `CC(=O)Nc1ccc(N2CCc3c(C)c(C#N)c4nc5ccccc5n4c32)cc1` is 8.55%; for `CSc1cccc(CN2CCCC(CNC(=O)c3ccco3)C2)c1` (stereo not drawn) it is -91.9%.
On to `COC(=O)/C(=C/c1c[nH]c2ccccc12)NC(C)=O`, for which the “hERG current change (%, negative = inhibition) at 10uM” value is listed as 6.31%.
Then `COc1ccc(C2N(C(=O)C(F)(F)F)C(C)CN2S(=O)(=O)c2ccc(C)cc2)cc1` (stereo not drawn), with 11.2%.
Then `COc1ccc(NC(=O)N(CCc2ccccc2)Cc2cc3c(C)cc(C)cc3[nH]c2=O)cc1`, with 14%.
Then `CCC(C)(C)n1nnnc1C(c1cc(OC)ccc1OC)N1CCC(C(N)=O)CC1` (stereo not drawn), with -1.9%; and `CN(C)S(=O)(=O)N1CCN(CC(=O)Nc2ccc(Br)cc2)CC1`, with -49.4%; and `COc1ccccc1N1CCN(c2nc(C)nc3c2oc2ccccc23)CC1.Cl`, with -1.5%.
In the case of `CCOCCCNC(=O)c1cc2cc3cc(OC)ccc3nc2o1`, the “hERG current change (%, negative = inhibition) at 10uM” value stood at -7.74%.
For `O=C(Nc1ccccc1N1CCN(C(=O)c2ccc(Cl)cc2)CC1)c1cccc(F)c1`, the “hERG current change (%, negative = inhibition) at 10uM” value was -78.9%.
As for `N=c1c(S(=O)(=O)c2ccccc2)cc2c(=O)n3ccccc3nc2n1CC1CCCO1` (stereo not drawn), the “hERG current change (%, negative = inhibition) at 10uM” value was -34%.
With `CN(c1ccc(Cl)cc1)c1cc(=O)n(C)c2ccccc12`, the “hERG current change (%, negative = inhibition) at 10uM” value is reported as -51.8%.
The figure for `O=C(/C=C/c1ccccc1Cl)N(Cc1ccc(Cl)cc1)C1CCS(=O)(=O)C1` (stereo not drawn) is 1.48%; for `NC(=O)CSC1=Nc2ccccc2C2=NC(CC(=O)NCc3cccs3)C(=O)N12` (stereo not drawn) it is 11.2%.
Then `Cc1cccc2sc(N(CCN(C)C)C(=O)c3cc(Cl)sc3Cl)nc12.Cl`, with -22.7%; and `CCOc1ccc(NS(=O)(=O)c2cc(C(=O)N3CCN(C(C)=O)CC3)ccc2Cl)cc1`, with 12.6%; and `CSC1=NSC2=NC(=O)/C(=C\c3ccc(OC(=O)c4ccco4)cc3)C(=N)N12`, with 9.54%.
For `CNC(=O)c1[nH]cnc1C(=O)Nc1ccc(OC)cc1`, the “hERG current change (%, negative = inhibition) at 10uM” value was 20.8%.
The figure for `Cc1cc(C)nc(SCc2nc3ncccn3c2Br)n1` is -2.09%.
The figure for `O=C(CCNC(=O)c1ccccc1)NCCCc1ccccc1` is 6.54%; for `CCCN1CCC(NCc2cn(C)nc2-c2ccc(Oc3ccccc3)cc2)CC1` it is -66.1%.
For the compound `CN(C)S(=O)(=O)c1ccc2c(c1)c(=O)c(C(=O)NCCCN1CCCCCC1)cn2C`, the “hERG current change (%, negative = inhibition) at 10uM” value was determined as -4.72%.
As for `CN1CCN(CCOc2ccc(Cl)c(Cl)c2)CC1.O=C(O)C(=O)O`, the “hERG current change (%, negative = inhibition) at 10uM” value is -22.3%.
Then `COC(=O)c1cccc(NC(=O)c2ccc(OC)c(Cl)c2)c1`, with -65.3%; and `CN1CCN(c2ccc(Cl)cc2NC(=O)CCN2C(=O)c3ccccc3C2=O)CC1`, with -7.06%; and `Cc1ccc(OCc2cc(C(=O)NC(C)Cc3cnccn3)no2)cc1C` (stereo not drawn), with 0.149%.
The figure for `Cc1cc(C)cc(C(=O)N(CCc2ccccc2)C2CC3CCC(C2)N3C)c1.Cl` (stereo not drawn) is -56.5%; for `O=C(Nc1cccc(Cl)c1)c1ccc(-n2cncn2)c([N+](=O)[O-])c1` it is -35%; for `CN(Cc1ccc(OC(F)F)cc1)C(=O)c1ccc2nccnc2c1` it is -67.8%.
Then `CCC(C)N=C1Sc2nc3ccc(C)cc3cc2CN1CCOC` (stereo not drawn), with -79%; and `O=C(CCc1ccc(S(=O)(=O)N2CCCCC2)cc1)c1nnc(-c2ccccc2)o1`, with -12.7%; and `O=C(Oc1ccc(N(C(=O)c2ccncc2)S(=O)(=O)c2cccs2)cc1)c1ccncc1`, with 3.77%.
Turning to `CCn1c(SCC(=O)Nc2ccc(C)cc2)nc2nc3c(cc2c1=O)CCCC3`, the “hERG current change (%, negative = inhibition) at 10uM” value is on record as -43.6%.
Take `C/C(=N\NC(=O)C(C)Nc1cccc(Cl)c1)c1ccc([N+](=O)[O-])cc1` (stereo not drawn): the “hERG current change (%, negative = inhibition) at 10uM” value is on record as -50.5%.
The figure for `COc1ccc(C2=NC(C)(C)Cc3cc(OC)c(OC)cc32)cc1` is -44%; for `C=C(C)c1cccc(C(C)(C)NC(=O)NC2CN3CCC2CC3)c1` (stereo not drawn) it is 1.14%; for `O=C(c1cccn2c(=O)c3cc(Br)ccc3nc12)N1CCN(c2ccccn2)CC1` it is -33.6%.
Take `NNC(=O)c1oc2nc(-c3ccco3)cc(-c3ccco3)c2c1N`: the “hERG current change (%, negative = inhibition) at 10uM” value is given as -12.8%.
Then `COc1ccc(C(=O)Nc2ccc(-c3ccc(C)o3)cc2)cc1S(=O)(=O)N1CCOCC1`, with 14.6%.
The figure for `COC(=O)COc1ccc(C2Nc3c(Cl)ccc(C(=O)O)c3C3C=CCC32)cc1` (stereo not drawn) is 12.9%; for `COC(=O)c1ccc(NC(=O)C23CC4CC(C2)CC(n2cncn2)(C4)C3)cc1` it is -22%; for `OC(CSc1ccc(F)cc1)CN1CCN(c2ccccc2)CC1` (stereo not drawn) it is -41.7%.
Then `CCC(c1nnnn1Cc1cccs1)N1CCN(C2CCCC2)CC1.Cl` (stereo not drawn), with -22.3%; and `Cc1cccc(C)c1NC(=S)N1CCOCC1`, with 9.99%; and `CCC(C)(CC(=O)N(C)CCC#N)c1ccccc1` (stereo not drawn), with -0.111%.
For the compound `C=CCSc1nc2ccsc2c(=O)n1-c1cccnc1`, the “hERG current change (%, negative = inhibition) at 10uM” value was -8.97%.
Then `Cc1ccc(C(=O)c2coc3ccc(O)c(CN4CCN(C)CC4)c23)cc1`, with -51.2%.
The figure for `CCOC(=O)c1cnc(SCC(=O)OC)nc1N` is 52.5%.
The figure for `CC(C)(C)C1CCC(=NNC(=O)C2COc3ccccc3O2)CC1` (stereo not drawn) is 0.995%.
For `CCn1cc(C(=O)NCC(C)C)c(=O)c2cc(F)c(N3CCN(C(=O)c4ccco4)CC3)cc21`, the “hERG current change (%, negative = inhibition) at 10uM” value is given as -59.9%.
Then `O=C(O)c1ccccc1C(=O)Nc1ccc(S(=O)(=O)N2CCCC2)cc1`, with 22.3%.
Then `CN1C(=O)N(C)C(=O)C(CCc2ccccn2)(CCc2ccccn2)C1=O`, with 3.54%; and `Cc1cc(C)c(S(=O)(=O)NCc2cccnc2)c(C)c1`, with -2.97%.
The figure for `COc1ccc2c(-c3ccccc3)cc(SC(C)C(N)=O)nc2c1` (stereo not drawn) is 19.3%.
For `Cn1ccc(C(=O)NC(=S)N2CCSCC2)n1`, the “hERG current change (%, negative = inhibition) at 10uM” value is 9.2%.

For the origin of these results see paper PMC4336329 (PLoS ONE, 2015).
